Most compounds without a hit are left out; they make up all but 3.6% or so of the library.
JMJD2E inh – blocks human JMJD2E demethylase activity. 230,000 tested, 1.6% active. Potency, µM (series often up to 57.1 µM), without a hit: top-dose activity change, negative = inhibition, most hits filed as inhibitors. JMJD2E catalytic domain, FDH-coupled NADH fluorescence (FDH is formaldehyde dehydrogenase). AID 2147. B2RXH2; active = well fitted inhibition curve with a large enough effect, not every such curve was filed as active; inconclusive = small, poorly fitted or top-dose-only effect, or another doubt; inactive = no such curve, though single readings can be large or run the other way;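 note: 0% = wells with enzyme and -100% = buffer wells without enzyme; nearly all actives have a fitted effect of over 50% in size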
GCN5L2 inh – blocks human GCN5L2 histone acetyltransferase; AID 504327; Q92830; 390,000 tested, 0.21% active; GCN5L2 HAT assay, ThioGlo1 CoA-SH fluorescence; Potency, µM (titrated, usually from 58.9 µM), for inactives: at the highest dose activity change, negative = inhibition, usual class: inhibitors; note: % is set by controls: 0 for no effect and ±100 for the full control effect
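GCN5L2 (20nM final) in 50mM HEPES, 0.1mM EDTA pH 7.5, 0.01% Tween-20 was preincubated 15 min at room temperature with compound, then given ThioGlo1 (50uM), H3(1-25) peptide (75uM) and acetyl-CoA (70uM); CoA-thiol fluorescence (Ex340/Em540) was read at 0 and 20 min.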
NPSR antag – neuropeptide S receptor (human) antagonism, cAMP. 220,000 tested, 1% active. AID 1461. CHO-NPSR cells, cAMP TR-FRET, antagonist mode. Potency, µM (highest dose often 38.3 µM), inactives show top-dose activity change, negative = inhibition, usual class: inhibitors; note: % is set by controls: 0 for no effect and ±100 for the full control effect; nearly all actives have a fitted effect of over 50% in size
Sfp PPTase inh – blocks B. subtilis Sfp PPTase activity; 310,000 tested, 3.5% active; Q9F4F7; Biochemical Sfp PPTase activity, qHTS; Potency, µM, for the others: largest response in the series, negative = inhibition, usual class: inhibitors;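 note: the enzyme is Sfp with the accession as filed and its product quenches rhodamine fluorescence; 0% = enzyme reaction without inhibitor and -100% = no enzyme wells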
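Fluorescence-quenching assay with 15 nM Sfp, 5 uM rhodamine-CoA and 12.5 uM BHQ-2-labelled ybbR peptide in pH 7.6 Hepes/MgCl2 buffer. Enzyme was pre-incubated with compound for 15 min at room temperature. Rate was taken from the 30-min fluorescence change (525/598 nm).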
IMPase Li cell – IMPase inhibition in cells with lithium potentiation | CHO-M1 cells, IP1 TR-FRET (IP-One), carbachol + lithium | Potency, µM (doses to about 59.4 µM), inactives show top-dose activity, negative = IMPase inhibition, actives largely listed as inhibitors | 210,000 tested, 0.35% active | AID 1457;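 note: IP1 builds up when IMPase is blocked and the TR-FRET signal falls; plate controls were basal vehicle for no effect and high inhibitor control for full effect; nearly all actives have a fitted effect of over 50% in size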
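Concentration–response in CHO-M1 cells, lithium-potentiated; 30 min at 37C. IP1 detected by competitive TR-FRET after 10 min lysis at RT. Hill-fitted AC50.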
Epigenetic derep – derepresses silenced GFP reporter in murine cells. murine LDR cells, GFP reporter derepression, 30 h. 280,000 tested, 0.2% active. Potency, µM (titrated, usually from 53.9 µM), inactives show at the highest dose GFP activation, actives largely listed as activators; note: % of control where 0% means no effect; nearly all actives have a fitted effect of over 60% in size
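Readout is the number of GFP-expressing murine LDR cells, counted by cytometry following washing. Cells were treated with compound for 30 h at 37 C; the stably integrated CMV-GFP locus is normally silent.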
The depositor's hits bear a star; ? = inconclusive; / = not tested or not shown; ! = a repeat was not active; [ ] = remark or other dose. Unless noted, calls come from the whole dose curve; as a rule, active = well fitted curve in the direction sought with a large enough effect; inconclusive = small, poorly fitted or top-dose-only effect, or another doubt; inactive = no such curve, though single readings can be large; an effect the other way counts as inactive or inconclusive. Potency is the fitted concentration of half-maximal effect.

SMILES	JMJD2E inh	GCN5L2 inh	NPSR antag	Sfp PPTase inh	IMPase Li cell	Epigenetic derep
CCCCC1=CC2=CC(=O)C(C)(OC(=O)CC)C(=O)C2=CN1Cc1ccc2c(c1)OCO2 (stereo unspecified)	18µM*!	-7%	-7%	20%	8%	-1%
CN1/C(=C\C=C2/C(=O)Oc3ccccc3C2=O)C(C)(C)c2ccccc21	1%	-16%	-17%	18%	-5%	14µM*
COc1cc(C(=O)O)nc2ccc([N+](=O)[O-])cc12	-18%	-6%	-4%	10µM*	9%	-1%
CC1=CC2C(=O)c3cccc(O)c3C(=O)C2C(O)=C1 (stereo unspecified)	-13%	/	/	?	17%	0%
O=C(NC(NC(=S)Nc1ccccc1C(=O)O)C(Cl)(Cl)Cl)c1ccco1 (stereo unspecified)	?	2%	5%	40µM*	-4%	-1%
COCCn1c(C)cc(/C=C2/NC(=O)N(c3cccc(Cl)c3)C2=O)c1C	?	-6%	-25%	11%	8%	-1%
Cc1cccc(C)c1NC(=O)NN=C1CCCCC1	8%	-1%	8%	-4%	/	2%
COCCN=C1NN=C(c2ccc(NC(C)=O)cc2)CS1	?	-12%	7%	40µM*	5%	?
CCCCCC[N+](C)(C)CCSSCC[N+](C)(C)CCCCCC	-12%	0%	18%	-18%	/	7%
CCc1cc2c(N=Nc3c(O)[nH]c4ccccc34)ncnc2s1	-1%	-1%	6%	-1%	-5%	22µM*
COc1cc2c(C#N)c(N3CCCCC3)nc(N)c2c(N)n1	?	-8%	-8%[46.1 µM]	-5%	-11%[38.3 µM]	0%
CC#C[C@]1(O)CC[C@H]2[C@@H]3CCC4=CC(=O)CCC4=C3[C@@H](c3ccc(N(C)C)cc3)C[C@@]21C	-9%	?	13µM*	-5%	12%	3%
COc1ccc(-c2nc3c(c4c2C[C@H](c2ccccc2)OC4)CN(C(=O)NCCc2c[nH]c4ccccc24)CC3)c(C)c1	3%[11.4 µM]	/	/	16%	6%	/
Cc1cc(C)nc(NC(=S)Nc2ccccc2)n1	-4%	4%	-4%	5%	1%	2%
COc1ccc(C(=O)N2CCC3(CC2)CN(c2ncccn2)C3)cc1	/	1%	/	-9%	-7%	/
Cc1occc1C(=O)N/N=C/C(Br)=C/c1ccccc1	-6%	-8%	-15%	-10%	30%	22µM*
Fc1ccc(CSc2nnc(-c3cccnc3)n2Cc2ccco2)cc1	1%	-5%	-7%[46.1 µM]	40µM*	-6%[38.3 µM]	-1%
N#Cc1c(-c2ccccc2)cc(-c2ccco2)c(C#N)c1N	?	-12%	-10%[46.1 µM]	35µM*	-12%[38.3 µM]	?
Cn1c(Cc2csc(N)n2)nnc1SCC(=O)NC1CCCCC1	?	-3%	15%[46.1 µM]	56µM*	6%[38.3 µM]	2%
Cc1ccc(SC(CC(=O)c2ccc(F)cc2)C(=O)O)cc1 (stereo unspecified)	/	-5%	/	50µM*	/	/
O=C(O)c1ccc(-c2nc(-c3ccc(Cl)c(Cl)c3)cs2)cc1	?	0%	-48%	-16%	-5%	1%
Cn1ccnc1SCc1ccc([N+](=O)[O-])cc1	-2%	0.79µM*	-1%[46.1 µM]	1%	11%[38.3 µM]	-1%
O=c1cnnc(N/N=C/C2CC=CCC2)[nH]1 (stereo unspecified)	-22%	-3%	6%	45µM*	1%	3%
OC(CNCCc1ccc(C(F)(F)F)cc1)COc1ccc2ccccc2c1 (stereo unspecified)	8%	-14%	-35%	18µM*	-7%	0%
C=CC[N+]1([C@H]2C[C@H]3[C@@H]4CC[C@H]5C[C@H](O)[C@@H](N6CCOCC6)C[C@]5(C)[C@H]4CC[C@]3(C)[C@H]2OC(C)=O)CCCC1	/	1%	/	-3%	/	/
COc1ccc(C)cc1NS(=O)(=O)c1c(C(=O)N2CCCCCC2)c(C)n(C)c1C	/	-16%	/	/	/	0%
CC(=O)c1sc2nc(C)cc(C)c2c1N	?	4%	-6%[46.1 µM]	3%	15%[38.3 µM]	3%

Bioassay records deposited in PubChem BioAssay by National Center for Advancing Translational Sciences (NCATS).
